# Measurements from PubChem BioAssay.
# The source made the active and inactive calls.
# Tests used:
# [1] = binders of probe aFSTL3 on microarray, primary screen, stem cell growth factor project, biochemical, small-molecule microarray, fluorescence 635/667 (AID 1064); conditions: higher = more signal;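 note: measures binding of the biotinylated anti-FSTL3 antibody to printed compounds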
# [2] = binders from COS7 lysate, DM2A8 probe, primary screen, torsin A project, cell lysate, small-molecule microarray, fluorescence 635/667 (AID 1065); conditions: higher = more signal, COS7 lysate expressing mutant human TOR1A
# [3] = binders of probe aFGF2 on microarray, primary screen, stem cell growth factor project, biochemical, small-molecule microarray, fluorescence 635/667 (AID 1067); conditions: higher = more signal;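 note: measures binding of biotinylated aFGF2 protein to printed compounds on slides; z-score merges feature fluorescence and signal-to-noise across triplicate slides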
# [4] = binders of probe aFGF10 on microarray, primary screen, stem cell growth factor project, biochemical, small-molecule microarray, fluorescence 635/667 (AID 1071); conditions: higher = more signal;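 note: score merges 667 nm spot intensity and signal to noise from triplicate slides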
# [5] = target: Neurogenic locus notch homolog protein 2 (Homo sapiens) (UniProt Q04721); test: Notch2 binders on small-molecule microarrays, primary screen, biochemical, small-molecule microarray, 635 nm fluorescence, stem cell growth factors (AID 1073); conditions: Notch2 binding, higher = more signal
# [6] = target: Pro-neuregulin-1, membrane-bound isoform (Homo sapiens) (UniProt Q02297); test: NRG1 binders on small-molecule microarrays, primary screen, psychiatric disease protein project, biochemical, small-molecule microarray, fluorescence 635/667 (AID 1075); conditions: NRG1 binding, 635 nm fluorescence, higher = more signal;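 note: score combines 667 nm spot fluorescence with signal to noise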
# Chain of Pro-neuregulin-1, membrane-bound isoform (Homo sapiens) (Q02297 whole entry, looked up, the tested form may be a part, canonical isoform): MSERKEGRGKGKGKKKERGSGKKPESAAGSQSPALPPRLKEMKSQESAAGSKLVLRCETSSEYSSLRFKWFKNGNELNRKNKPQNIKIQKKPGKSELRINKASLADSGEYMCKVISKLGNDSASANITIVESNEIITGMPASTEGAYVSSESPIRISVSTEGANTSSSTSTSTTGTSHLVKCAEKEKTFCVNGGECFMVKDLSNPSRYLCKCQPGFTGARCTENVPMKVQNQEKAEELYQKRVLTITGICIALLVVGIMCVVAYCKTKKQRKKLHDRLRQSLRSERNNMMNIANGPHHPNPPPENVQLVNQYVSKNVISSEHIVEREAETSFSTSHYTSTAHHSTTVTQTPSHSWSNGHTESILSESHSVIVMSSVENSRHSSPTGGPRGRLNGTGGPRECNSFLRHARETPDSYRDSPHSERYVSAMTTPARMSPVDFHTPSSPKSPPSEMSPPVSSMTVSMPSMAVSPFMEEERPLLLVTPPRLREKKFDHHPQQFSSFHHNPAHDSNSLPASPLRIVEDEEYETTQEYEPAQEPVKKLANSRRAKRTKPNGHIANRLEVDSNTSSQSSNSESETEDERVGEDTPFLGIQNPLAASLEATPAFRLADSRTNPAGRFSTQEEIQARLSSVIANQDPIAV
# [7] = test system: Neuregulin-1 EGF-like domain; test: binders of neuregulin-1 EGF-like domain, primary screen, biochemical, small-molecule microarray, 635 nm fluorescence (AID 1081); conditions: small-molecule microarray binding, higher = more signal;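 note: binding of the protein to compounds printed on small-molecule microarray slides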
# [8] = FRG1 promoter luciferase signal modulators, primary screen, FRG1 inhibition for FSHD, cell-based, C2C12 myotubes, firefly/Renilla luciferase, luminescence (AID 1084); conditions: higher = more signal, called active from +8 up or from −8 down
# [9] = binders of probe aFST on microarray, primary screen, stem cell growth factor project, biochemical, small-molecule microarray, fluorescence 635/667 (AID 1086); conditions: higher = more signal;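 note: score merges 667 nm fluorescence with signal-to-noise of each printed compound spot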
# [10] = binders of probe aHhip on microarray, primary screen, stem cell growth factor project, biochemical, small-molecule microarray, fluorescence 635/667 (AID 1087); conditions: higher = more signal;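 note: score merges spot fluorescence at 667nm with spot signal to noise ratio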
# [11] = test system: PRMT1 (protein arginine N-methyltransferase 1); test: PRMT1 binders on small-molecule microarrays, primary screen, biochemical, small-molecule microarray, 635 nm fluorescence (AID 1088); conditions: small-molecule microarray binding, higher = more signal;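 note: binding of Prmt1 protein to compounds spotted on small-molecule microarray slides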
# [12] = yeast growth modulation, basal conditions, primary screen, YJM789 clinical isolate, OD600, 24 h (AID 1089);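 note: growth of clinical yeast isolate S. cerevisiae YJM 789 seeded 1000 cells per well; test concentration not given here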; conditions: S. cerevisiae YJM789 growth, higher = more signal, called active from +8 up or from −8 down
# [13] = fission yeast growth modulation, primary screen, strain 972, OD600, 24 h, no modulator (AID 1090);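 note: basal condition with compound alone and no growth modifier present; test concentration not given here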; conditions: S. pombe 972 growth, higher = more signal, called active from +8 up or from −8 down
# [14] = S. cerevisiae growth modulation with rapamycin, primary screen, strain BY4716, OD600, 96 h (AID 1091); conditions: higher = more signal, called active from +8 up or from −8 down; note: test concentration not given here
# [15] = target: Torsin-1A-interacting protein 2 (Homo sapiens) (UniProt Q8NFQ8); test: LULL1 binders on small-molecule microarray, primary screen, cell lysate, human LULL1 lysate, 635/667 nm fluorescence (AID 1092); conditions: hLULL1 lysate binding, 635 nm fluorescence, higher = more signal;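 note: probe is lysate of COS7 cells overexpressing human LULL1; score merges per-feature 667 nm fluorescence with signal-to-noise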
# Chain of Torsin-1A-interacting protein 2 (Homo sapiens) (Q8NFQ8 whole entry, looked up): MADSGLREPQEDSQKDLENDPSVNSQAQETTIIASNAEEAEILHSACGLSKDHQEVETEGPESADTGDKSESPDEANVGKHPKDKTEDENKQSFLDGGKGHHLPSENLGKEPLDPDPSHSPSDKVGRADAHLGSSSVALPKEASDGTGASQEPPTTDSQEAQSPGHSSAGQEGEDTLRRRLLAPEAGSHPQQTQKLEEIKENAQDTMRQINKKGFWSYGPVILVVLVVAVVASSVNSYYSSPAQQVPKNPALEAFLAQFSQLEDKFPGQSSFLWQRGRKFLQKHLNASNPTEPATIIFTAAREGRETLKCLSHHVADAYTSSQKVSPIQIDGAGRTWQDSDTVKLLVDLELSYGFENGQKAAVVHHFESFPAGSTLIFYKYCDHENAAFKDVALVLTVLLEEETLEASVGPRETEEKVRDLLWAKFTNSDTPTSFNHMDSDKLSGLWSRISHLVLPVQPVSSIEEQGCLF
# [16] = E. coli growth modulation, two-sided OD650, primary screen, E. coli filamentation project, strain DRC41, 24 h (AID 1093); conditions: OD650, 24 h, higher = more signal, called active from +8 up or from −8 down;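 note: MC1000 strain lacking acrAB efflux and sulA so SOS filamentation is blocked; test concentration not given here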
# [17] = small-molecule microarray binders of probe aLefty2, primary screen, biochemical, biotinylated probe, 635/667 nm fluorescence (AID 1094); conditions: higher = more signal;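 note: score merges spot fluorescence near 667 nm with spot signal-to-noise ratio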
# [18] = test system: Noggin (protein binding on small-molecule microarray); test: Noggin binders on small-molecule microarray, primary screen, biochemical, 635/667 nm fluorescence (AID 1095); conditions: 635 nm fluorescence, higher = more signal;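 note: score merges 667 nm feature fluorescence with signal to noise over triplicate slides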
# [19] = target: Neurogenic locus notch homolog protein 3 (Homo sapiens) (UniProt Q9UM47); test: NOTCH3 binders on small-molecule microarray, primary screen, biochemical, 635/667 nm fluorescence (AID 1096); conditions: NOTCH3 binding, 635 nm fluorescence, higher = more signal
# Chain of Neurogenic locus notch homolog protein 3 (Homo sapiens) (Q9UM47 whole entry, looked up): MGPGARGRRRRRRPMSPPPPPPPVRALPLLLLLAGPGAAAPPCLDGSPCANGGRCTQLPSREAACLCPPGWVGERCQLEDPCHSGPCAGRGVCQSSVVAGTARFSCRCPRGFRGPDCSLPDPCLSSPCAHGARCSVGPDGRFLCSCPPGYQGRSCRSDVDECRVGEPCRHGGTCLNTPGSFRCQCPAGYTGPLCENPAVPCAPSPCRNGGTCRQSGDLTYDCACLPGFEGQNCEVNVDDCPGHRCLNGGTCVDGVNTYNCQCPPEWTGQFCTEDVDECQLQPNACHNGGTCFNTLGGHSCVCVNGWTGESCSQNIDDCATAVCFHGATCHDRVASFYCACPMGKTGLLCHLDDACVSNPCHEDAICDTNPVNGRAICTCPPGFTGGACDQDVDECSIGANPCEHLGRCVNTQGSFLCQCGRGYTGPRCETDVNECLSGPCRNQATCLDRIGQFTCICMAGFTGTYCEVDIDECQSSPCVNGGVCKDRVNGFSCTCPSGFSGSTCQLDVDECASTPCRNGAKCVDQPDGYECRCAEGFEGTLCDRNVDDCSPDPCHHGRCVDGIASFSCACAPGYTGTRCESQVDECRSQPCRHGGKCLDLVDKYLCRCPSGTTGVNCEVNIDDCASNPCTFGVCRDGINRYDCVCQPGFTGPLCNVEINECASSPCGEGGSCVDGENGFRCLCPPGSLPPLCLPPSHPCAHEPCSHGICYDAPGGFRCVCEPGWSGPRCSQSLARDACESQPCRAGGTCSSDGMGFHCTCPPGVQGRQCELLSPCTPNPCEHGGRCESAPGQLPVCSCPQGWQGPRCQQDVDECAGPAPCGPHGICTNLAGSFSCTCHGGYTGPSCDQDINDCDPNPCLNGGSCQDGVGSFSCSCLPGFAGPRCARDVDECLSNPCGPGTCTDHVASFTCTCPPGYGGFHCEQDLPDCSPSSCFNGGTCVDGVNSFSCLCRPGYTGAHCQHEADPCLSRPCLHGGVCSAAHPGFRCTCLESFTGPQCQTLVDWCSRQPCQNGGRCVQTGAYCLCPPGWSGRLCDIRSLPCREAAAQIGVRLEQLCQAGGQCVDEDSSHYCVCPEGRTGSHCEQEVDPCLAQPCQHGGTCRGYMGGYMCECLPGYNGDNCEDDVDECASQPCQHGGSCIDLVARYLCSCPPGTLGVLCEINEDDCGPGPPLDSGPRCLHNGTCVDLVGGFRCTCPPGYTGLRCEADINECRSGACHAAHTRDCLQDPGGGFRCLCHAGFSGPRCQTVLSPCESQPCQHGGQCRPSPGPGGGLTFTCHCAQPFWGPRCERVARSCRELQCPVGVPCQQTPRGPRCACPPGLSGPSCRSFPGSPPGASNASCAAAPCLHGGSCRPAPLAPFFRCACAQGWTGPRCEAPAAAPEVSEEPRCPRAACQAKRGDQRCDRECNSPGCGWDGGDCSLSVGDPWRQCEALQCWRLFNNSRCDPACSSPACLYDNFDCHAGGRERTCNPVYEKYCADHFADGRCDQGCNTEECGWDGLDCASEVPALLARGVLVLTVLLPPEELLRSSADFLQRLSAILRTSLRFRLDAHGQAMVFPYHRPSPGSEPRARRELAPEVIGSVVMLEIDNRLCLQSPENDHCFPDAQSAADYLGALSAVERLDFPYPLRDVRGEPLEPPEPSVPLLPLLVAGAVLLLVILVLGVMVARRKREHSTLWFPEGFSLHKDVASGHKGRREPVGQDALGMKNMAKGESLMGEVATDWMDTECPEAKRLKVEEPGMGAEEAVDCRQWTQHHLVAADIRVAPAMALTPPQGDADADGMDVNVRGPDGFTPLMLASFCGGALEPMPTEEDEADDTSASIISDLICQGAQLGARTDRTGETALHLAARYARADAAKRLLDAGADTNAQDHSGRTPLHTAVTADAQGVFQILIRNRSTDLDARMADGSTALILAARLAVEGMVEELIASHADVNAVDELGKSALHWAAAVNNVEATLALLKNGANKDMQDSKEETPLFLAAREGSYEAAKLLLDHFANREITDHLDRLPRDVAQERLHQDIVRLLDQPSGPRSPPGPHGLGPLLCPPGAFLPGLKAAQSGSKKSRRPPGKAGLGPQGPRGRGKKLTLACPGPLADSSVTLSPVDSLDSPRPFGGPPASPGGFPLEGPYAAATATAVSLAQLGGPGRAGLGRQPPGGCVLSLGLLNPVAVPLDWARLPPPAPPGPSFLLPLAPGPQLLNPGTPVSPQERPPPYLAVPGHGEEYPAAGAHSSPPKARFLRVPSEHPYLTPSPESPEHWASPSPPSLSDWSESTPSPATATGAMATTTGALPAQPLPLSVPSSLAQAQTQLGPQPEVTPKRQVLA
# [20] = small-molecule microarray binders of probe aEGFR, primary screen, biochemical, biotinylated probe, 635/667 nm fluorescence (AID 1097); conditions: higher = more signal;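 note: probe is a biotinylated anti-EGFR antibody binding compounds printed on slides; score combines fluorescence near 667 nm and signal to noise of each spot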
Structure (SMILES),composite z-score [1],composite z-score [2],composite z-score [3],composite z-score [4],composite z-score [5],composite z-score [6],composite z-score [7],z-score [8],composite z-score [9],composite z-score [10],composite z-score [11],z-score [12],z-score [13],z-score [14],composite z-score [15],z-score [16],composite z-score [17],composite z-score [18],composite z-score [19],composite z-score [20]
O=C(CCCCCCC(=O)Nc1ccccc1)N/N=C/c1ccccc1,-0.199,0.0786,-0.141,0.0493,-0.252,-0.384,-0.147,0.0691 (inactive),-0.0659,0.0373,-0.998,0.507 (inactive),0.0263 (inactive),1.06 (inactive),-0.743,0.195 (inactive),-0.105,-0.361,-0.783,-0.117
O=C1c2ccccc2[C@@]2(Cc3ccccc3N(C3CC3)C2=O)[C@H](c2ccc(CO)cc2)N1C1CCCCC1,-0.0266,-0.625,-0.0325,-0.015,-0.119,0.123,-0.716,0.291 (inactive),-0.0416,-0.0994,-0.767,-0.451 (inactive),0.285 (inactive),-0.728 (inactive),1.79,-0.1 (inactive),-0.17,-0.699,-0.938,-0.168
CN1C(=O)C2C(C1=O)C1C=C(c3ccc(CO)cc3)C2C(c2cccs2)N1Cc1cccc(OC(F)(F)F)c1 (stereo not given),-0.16,0.669,-0.109,0.432,1.25,1.87,1.35,0.785 (inactive),0.875,0.0505,1.55,-1.68 (inactive),-2.57 (inactive),3.35 (inactive),2.65,0.907 (inactive),0.0007,1.38,1.09,-0.013
COc1ccc([Si](C)(C)[C@@H]2[C@@H](CC(=O)N3CCC[C@H]3CO)O[C@]3(C(=O)N(Cc4ccc(N5C(=O)c6cccc7cccc5c67)cc4)c4ccccc43)[C@H]2C)cc1,-0.629,0.847,-0.0563,0.995,0.733,1.5,0.976,-1.5 (inactive),0.622,-0.216,1.54,0.035 (inactive),0.378 (inactive),0.922 (inactive),3.07,1.84 (inactive),-0.238,1.41,1.08,-0.129
NC(N)=NCc1cn(CCc2c[nH]c3ccccc23)nn1,-0.711,0.348,-0.121,0.536,0.348,0.499,0.992,0.512 (inactive),0.225,0.132,0.974,-0.289 (inactive),-0.002 (inactive),-1.38 (inactive),1.01,-0.979 (inactive),-0.166,1.36,0.646,0.128
C=C(C(=O)CC[C@H](OC(=O)c1cccnc1)c1cccc(OCCO)c1)C(C)C,0.483,0.401,-0.157,-0.195,-1.26,-0.593,0.484,0.243 (inactive),-0.809,0.238,1.03,0.865 (inactive),0.167 (inactive),1.1 (inactive),0.391,0.483 (inactive),-0.017,-0.367,-0.424,-0.0238
COc1cc(CO)cc(I)c1O[C@H]1C=C(C(=O)NCCO)C[C@@H](NCc2ccccc2F)[C@@H]1O,-0.267,0.644,0.0232,1.17,0.161,0.321,0.989,-1.05 (inactive),0.0915,-0.0645,1.13,2.24 (inactive),-3.89 (inactive),0.519 (inactive),0.491,1.77 (inactive),-0.0943,1.05,0.75,-0.151
CN(C)CCCNC(=O)[C@@H]1c2ccccc2C(=O)N(Cc2ccc(OC(F)(F)F)cc2)[C@H]1c1ccc(CO)cc1,-0.212,-0.103,-0.113,-0.133,-0.0854,1.22,1.15,-1.22 (inactive),0.18,0.287,1.54,-1.02 (inactive),-1.06 (inactive),-1.41 (inactive),2.22,-0.883 (inactive),-0.0654,0.912,0.951,-0.171
COC(=O)[C@@]1(Cc2ccc(OC)cc2)[C@H]2c3cc(C(=O)N(C)C)n(Cc4nc5ccccc5[nH]4)c3C[C@H]2CN1C(=O)c1ccccc1,0.0732,-0.401,0.212,0.874,1.76,1.82,1.23,-1.62 (inactive),1.09,0.147,0.777,0.591 (inactive),1.49 (inactive),6.95 (inactive),3.61,-0.648 (inactive),0.3,0.493,1.02,0.329
COC(=O)[C@@]1(Cc2ccc(F)cc2)[C@H]2c3cc(C(=O)N4CCCC4)n(CCF)c3C[C@H]2CN1C(=O)c1ccccc1,0.999,1.52,0.856,1.1,1.55,1.65,1.29,-0.533 (inactive),2.81,2.09,-0.195,-0.496 (inactive),-0.202 (inactive),-0.0254 (inactive),3.13,0.164 (inactive),1.49,-0.258,1.13,0.879
